Assay results as given in the supplement of paper PMC12669032.

Experiments:
Experiment in all cases: growth AUC relative to DMSO control (median of replicates) (fraction); higher = more growth (less inhibition), active = hit call of the paper
Conditions in all cases: 20 µM; 24 h;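 active = AUC reduced over 20% with Padj below 0.05 in at least 2 of 3 replicates; inactive = otherwise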
Akkermansia muciniphila = tested on: Akkermansia muciniphila
Method in brief: (§1)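 Area under the growth curve was normalised to the plate median of solvent-only wells, or to row and column medians on the industrial chemical plate. Growth curves came from anaerobic gut bacterial monocultures in mGAM at 37 °C, seeded at OD600 0.05 with 20 µM compound (1% DMSO), and read at OD600 hourly for 24 h with the minimum OD set to 0. The value is the median of three biological replicates grown on separate days.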

Bacteroides caccae = tested on: Bacteroides caccae
Method in brief: as §1

Bacteroides clarus = tested on: Bacteroides clarus
Method in brief: as §1

Bacteroides dorei = tested on: Bacteroides dorei
Method in brief: as §1

Bacteroides stercoris = tested on: Bacteroides stercoris
Method in brief: as §1

[1] = tested on: Bacteroides thetaiotaomicron
Method in brief: as §1

Bacteroides uniformis = tested on: Bacteroides uniformis
Method in brief: as §1

[2] = tested on: Bifidobacterium longum subsp. longum
Method in brief: as §1

Clostridium difficile = tested on: Clostridium difficile
Method in brief: as §1

Collinsella aerofaciens = tested on: Collinsella aerofaciens
Method in brief: as §1

Coprococcus comes = tested on: Coprococcus comes
Method in brief: as §1

Escherichia coli ED1a = tested on: Escherichia coli ED1a
Method in brief: as §1

Escherichia coli IAI1 = tested on: Escherichia coli IAI1
Method in brief: as §1

Eubacterium rectale = tested on: Eubacterium rectale
Method in brief: as §1

[3] = tested on: Fusobacterium nucleatum subsp. animalis
Method in brief: as §1

Lactobacillus gasseri = tested on: Lactobacillus gasseri
Method in brief: as §1

Lactobacillus paracasei = tested on: Lactobacillus paracasei
Method in brief: as §1

Odoribacter splanchnicus = tested on: Odoribacter splanchnicus
Method in brief: as §1

[4] = tested on: Parabacteroides distasonis
Method in brief: as §1

Parabacteroides merdae = tested on: Parabacteroides merdae
Method in brief: as §1

Row | SMILES | growth AUC (Akkermansia muciniphila) | growth AUC (Bacteroides caccae) | growth AUC (Bacteroides clarus) | growth AUC (Bacteroides dorei) | growth AUC (Bacteroides stercoris) | growth AUC [1] | growth AUC (Bacteroides uniformis) | growth AUC [2] | growth AUC (Clostridium difficile) | growth AUC (Collinsella aerofaciens) | growth AUC (Coprococcus comes) | growth AUC (Escherichia coli ED1a) | growth AUC (Escherichia coli IAI1) | growth AUC (Eubacterium rectale) | growth AUC [3] | growth AUC (Lactobacillus gasseri) | growth AUC (Lactobacillus paracasei) | growth AUC (Odoribacter splanchnicus) | growth AUC [4] | growth AUC (Parabacteroides merdae)
1 | CC(C)N(C(=O)CCl)c1ccccc1 | 0.256 (active) | 1.02 (inactive) | 0.969 (inactive) | 1.01 (inactive) | 0.978 (inactive) | 0.933 (inactive) | 0.96 (inactive) | 0.946 (inactive) | 0.965 (inactive) | 1.05 (inactive) | 0.961 (inactive) | 0.982 (inactive) | 1.02 (inactive) | 0.923 (inactive) | 0.911 (inactive) | 1.17 (inactive) | 0.946 (inactive) | 0.942 (inactive) | 0.992 (inactive) | 0.982 (inactive)
2 | COP(=O)(OC)Oc1ccc(SC)c(C)c1 | 0.861 (inactive) | 0.994 (inactive) | 0.978 (inactive) | 1.03 (inactive) | 0.981 (inactive) | 0.979 (inactive) | 0.982 (inactive) | 1 (inactive) | 0.999 (inactive) | 0.993 (inactive) | 0.991 (inactive) | 1 (inactive) | 1.02 (inactive) | 0.96 (inactive) | 0.986 (inactive) | 1.1 (inactive) | 1 (inactive) | 0.994 (inactive) | 1.02 (inactive) | 1.05 (inactive)
3 | N#Cc1cc(Br)c(O)c(Br)c1 | 1.11 (inactive) | 0.896 (inactive) | 0.951 (inactive) | 0.924 (inactive) | 0.875 (inactive) | 0.997 (inactive) | 0.988 (inactive) | 1.05 (inactive) | 0.98 (inactive) | 0.968 (inactive) | 0.996 (inactive) | 0.907 (inactive) | 0.773 (active) | 1.28 (inactive) | 0.864 (inactive) | 0.903 (inactive) | 0.988 (inactive) | 1.1 (inactive) | 0.915 (inactive) | 0.94 (inactive)
4 | Cc1c(N)cccc1N | 0.946 (inactive) | 0.969 (inactive) | 1.04 (inactive) | 1 (inactive) | 1.18 (inactive) | 0.992 (inactive) | 1 (inactive) | 1 (inactive) | 1 (inactive) | 1.04 (inactive) | 1.01 (inactive) | 0.995 (inactive) | 0.981 (inactive) | 1.01 (inactive) | 1.04 (inactive) | 1.01 (inactive) | 0.991 (inactive) | 0.938 (inactive) | 0.995 (inactive) | 1.01 (inactive)
5 | Cc1cc(C(F)(C(F)(F)F)C(F)(F)F)ccc1NC(=O)c1cccc(I)c1C(=O)NC(C)(C)CS(C)(=O)=O | 1.06 (inactive) | 1.2 (inactive) | 1.2 (inactive) | 1 (inactive) | 0.937 (inactive) | 1.02 (inactive) | 1.01 (inactive) | 1.06 (inactive) | 0.92 (inactive) | 1.7 (inactive) | 1.21 (inactive) | 1.1 (inactive) | 1.14 (inactive) | 1.09 (inactive) | 1.13 (inactive) | 3.03 (inactive) | 1.48 (inactive) | 0.994 (inactive) | 0.795 (inactive) | 0.99 (inactive)
6 | CCSCc1ccccc1OC(=O)NC | 0.874 (inactive) | 1.01 (inactive) | 0.972 (inactive) | 0.995 (inactive) | 0.992 (inactive) | 0.967 (inactive) | 0.973 (inactive) | 0.967 (inactive) | 0.972 (inactive) | 1 (inactive) | 0.959 (inactive) | 0.971 (inactive) | 0.98 (inactive) | 0.933 (inactive) | 0.973 (inactive) | 1.13 (inactive) | 1.01 (inactive) | 1.03 (inactive) | 1.06 (inactive) | 1.01 (inactive)
7 | CC(C)(C)C(O)(CCc1ccc(Cl)cc1)Cn1cncn1 (stereo not given) | 0.856 (inactive) | 0.965 (inactive) | 1.01 (inactive) | 1.03 (inactive) | 1.1 (inactive) | 0.98 (inactive) | 0.959 (inactive) | 0.956 (inactive) | 1.06 (inactive) | 1.06 (inactive) | 1.02 (inactive) | 1.01 (inactive) | 0.991 (inactive) | 0.879 (inactive) | 1.05 (inactive) | 1.04 (inactive) | 0.968 (inactive) | 0.973 (inactive) | 0.903 (inactive) | 0.962 (inactive)
8 | CCC(CC)Nc1c([N+](=O)[O-])cc(C)c(C)c1[N+](=O)[O-] | 1.03 (inactive) | 0.888 (inactive) | 0.942 (inactive) | 0.91 (inactive) | 0.86 (inactive) | 0.96 (inactive) | 0.954 (inactive) | 1 (inactive) | 0.962 (inactive) | 0.909 (inactive) | 0.982 (inactive) | 0.987 (inactive) | 0.947 (inactive) | 0.979 (inactive) | 0.93 (inactive) | 0.858 (inactive) | 0.935 (inactive) | 1.11 (inactive) | 0.974 (inactive) | 0.942 (inactive)
9 | CC1(C)CC/C(=C\c2ccc(Cl)cc2)C1(O)Cn1cncn1 (stereo not given) | 0.95 (inactive) | 0.976 (inactive) | 0.983 (inactive) | 0.965 (inactive) | 0.792 (inactive) | 0.971 (inactive) | 0.995 (inactive) | 1.08 (inactive) | 0.984 (inactive) | 0.987 (inactive) | 0.974 (inactive) | 0.999 (inactive) | 0.98 (inactive) | 0.986 (inactive) | 0.97 (inactive) | 0.935 (inactive) | 0.955 (inactive) | 1.04 (inactive) | 0.964 (inactive) | 0.967 (inactive)
10 | ClC1=C(Cl)C2(Cl)C3C4C=CC(C4)C3C1(Cl)C2(Cl)Cl (stereo not given) | 1.11 (inactive) | 1.02 (inactive) | 0.987 (inactive) | 1.01 (inactive) | 1.02 (inactive) | 1.03 (inactive) | 1.01 (inactive) | 0.998 (inactive) | 1.02 (inactive) | 1.01 (inactive) | 1.02 (inactive) | 0.996 (inactive) | 1.02 (inactive) | 0.986 (inactive) | 1 (inactive) | 0.955 (inactive) | 0.997 (inactive) | 1.05 (inactive) | 1.05 (inactive) | 1.02 (inactive)
11 | O=[N+]([O-])c1ccc(Oc2ccc(C(F)(F)F)cc2[N+](=O)[O-])cc1 | 0.834 (inactive) | 0.929 (inactive) | 0.878 (inactive) | 0.88 (inactive) | 1.05 (inactive) | 0.92 (inactive) | 0.917 (inactive) | 0.936 (inactive) | 1.02 (inactive) | 0.93 (inactive) | 0.856 (inactive) | 0.964 (inactive) | 0.959 (inactive) | 0.88 (inactive) | 0.969 (inactive) | 0.977 (inactive) | 0.766 (inactive) | 0.982 (inactive) | 0.957 (inactive) | 0.953 (inactive)
12 | O=C1C2CC=CCC2C(=O)N1SC(Cl)(Cl)Cl (stereo not given) | 0.981 (inactive) | 1.03 (inactive) | 1.01 (inactive) | 1.03 (inactive) | 1.08 (inactive) | 1.01 (inactive) | 1.02 (inactive) | 0.981 (inactive) | 1.04 (inactive) | 1.02 (inactive) | 1.03 (inactive) | 1.02 (inactive) | 1.02 (inactive) | 1.1 (inactive) | 1.1 (inactive) | 1.06 (inactive) | 1.01 (inactive) | 0.999 (inactive) | 1.07 (inactive) | 1.02 (inactive)
13 | c1ccc2c(c1)cc1ccc3cccc4ccc2c1c34 | 1.01 (inactive) | 0.957 (inactive) | 0.94 (inactive) | 0.956 (inactive) | 0.978 (inactive) | 1 (inactive) | 0.957 (inactive) | 1.09 (inactive) | 0.983 (inactive) | 1.03 (inactive) | 1 (inactive) | 1.02 (inactive) | 1 (inactive) | 0.971 (inactive) | 0.951 (inactive) | 1.04 (inactive) | 0.967 (inactive) | 0.932 (inactive) | 0.994 (inactive) | 0.974 (inactive)
14 | CC(C)(C)C(=O)C(Oc1ccc(Cl)cc1)n1cncn1 (stereo not given) | 1.04 (inactive) | 0.993 (inactive) | 1 (inactive) | 1.01 (inactive) | 1.1 (inactive) | 0.999 (inactive) | 0.978 (inactive) | 1.02 (inactive) | 1.03 (inactive) | 1.01 (inactive) | 1.03 (inactive) | 1.02 (inactive) | 1.02 (inactive) | 1.05 (inactive) | 0.974 (inactive) | 1.05 (inactive) | 1.02 (inactive) | 1.04 (inactive) | 1.03 (inactive) | 0.985 (inactive)
15 | COc1ccc(-c2ccccc2)cc1NNC(=O)OC(C)C | 0.865 (inactive) | 0.921 (inactive) | 0.974 (inactive) | 0.991 (inactive) | 1.08 (inactive) | 0.958 (inactive) | 0.942 (inactive) | 0.982 (inactive) | 0.993 (inactive) | 1.05 (inactive) | 0.957 (inactive) | 1.03 (inactive) | 1.01 (inactive) | 1 (inactive) | 0.965 (inactive) | 0.967 (inactive) | 0.971 (inactive) | 0.948 (inactive) | 0.892 (inactive) | 0.937 (inactive)
16 | CNC(=O)O/N=C/C(C)(C)SC | 0.909 (inactive) | 1.03 (inactive) | 0.993 (inactive) | 1.03 (inactive) | 0.943 (inactive) | 0.987 (inactive) | 1.01 (inactive) | 0.957 (inactive) | 0.979 (inactive) | 1.04 (inactive) | 1.01 (inactive) | 1.01 (inactive) | 1.03 (inactive) | 0.966 (inactive) | 0.939 (inactive) | 1.12 (inactive) | 0.99 (inactive) | 1 (inactive) | 1.03 (inactive) | 0.961 (inactive)
